# Experimental data taken from PubChem BioAssay AID1220 (Sanford-Burnham Center for Chemical Genomics, 2008).
# Out of some 190,000 compounds screened, about 1,300 (0.68%) were called active. Rule as the data show it: active = inhibition above about 50%; inactive = the rest. The entries come from a sample that favours actives as a whole.
# Molecular target: Mannose-6-phosphate isomerase (Homo sapiens) (UniProt P34949)
# Assay: MPI inhibition at elevated mannose 6-phosphate – biochemical, fluorescence intensity, high mannose 6-phosphate, primary screen (AID 1220)
# Conditions: recombinant PMI enzyme, coupled fluorescence intensity; at 20 µM; stronger effect = higher value
# Sequence of Mannose-6-phosphate isomerase (Homo sapiens) (P34949 whole entry, looked up): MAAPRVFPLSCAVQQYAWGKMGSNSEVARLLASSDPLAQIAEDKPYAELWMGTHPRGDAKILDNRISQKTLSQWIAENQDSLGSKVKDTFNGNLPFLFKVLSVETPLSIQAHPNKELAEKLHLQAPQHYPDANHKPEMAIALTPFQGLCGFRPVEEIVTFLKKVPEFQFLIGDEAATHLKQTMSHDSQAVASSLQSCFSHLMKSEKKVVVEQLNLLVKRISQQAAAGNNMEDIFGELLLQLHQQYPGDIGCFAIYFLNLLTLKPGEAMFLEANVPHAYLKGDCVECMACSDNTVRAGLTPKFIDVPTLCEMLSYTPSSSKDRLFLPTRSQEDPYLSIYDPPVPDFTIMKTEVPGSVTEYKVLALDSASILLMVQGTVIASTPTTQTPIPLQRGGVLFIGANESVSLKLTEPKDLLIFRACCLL
row,SMILES,inhibition
1,CC1CN(C)C(C)C/C1=N/Oc1ccccc1[N+](=O)[O-] (configuration not stated),42.3% (inactive)
2,CCN(CC)C(=O)c1ccc(Cn2cc([N+](=O)[O-])cn2)o1,0% (inactive)
3,CCOC(=O)c1c(NC(=O)c2cccs2)sc2c1CC(C)(C)OC2,21.6% (inactive)
4,Oc1cccc(C(Nc2nccs2)c2ccc3cccnc3c2O)c1 (configuration not stated),57.6% (active)
5,Cc1cc(NC(=O)CSc2nc(-c3ccccc3)nc3c2c(=O)n(C)c(=O)n3C)no1,-6.7% (inactive)
6,CCOc1ccc(CN2CCN(S(=O)(=O)c3ccc(NC(C)=O)cc3)CC2)cc1OC,-3.6% (inactive)
7,CC1OC(Nc2cccc3ccccc23)C(O)C(O)C1O (configuration not stated),60.5% (active)
8,O=c1ccnc(NCCc2ccccc2)[nH]1,-1.8% (inactive)
9,CC(=O)OCCNc1cc(SCc2ccco2)c2nonc2c1[N+](=O)[O-],45.7% (inactive)
10,CCOC(=O)c1cc(CC)sc1/N=C/c1c(O)ccc2ccccc12,60.7% (active)
11,CC(C)N1CCN(c2ccncc2S(=O)(=O)N2CCOCC2)CC1,-5.7% (inactive)
12,O=C(NCC1CCCO1)c1coc2nc3ccccc3nc12 (configuration not stated),-9.5% (inactive)
13,O=[N+]([O-])c1ccc(/C=N/Nc2nc(N3CCOCC3)nc(N3CCOCC3)n2)cc1,-1.5% (inactive)
14,Cc1ccc(N2C(N)=C(C#N)C(c3cccs3)C3=C2CC(C)(C)CC3=O)cc1 (configuration not stated),8.2% (inactive)
15,Cc1occc1C(=O)NNC(=S)NCc1ccc(Cl)cc1,-4.2% (inactive)
16,Cc1cc(C)n2c(Nc3ccc4c(c3)OCCO4)c(-c3ccc(C)o3)nc2n1,0.2% (inactive)
17,O=c1c2ccccc2nc(-c2ccccc2Cl)n1O,-7.6% (inactive)
18,C=CCn1c(SCC(=O)c2ccc(NS(=O)(=O)c3ccccc3)cc2)nnc1-c1cccs1,-16% (inactive)
19,Cc1ccc2cc(CCNC(=O)c3ccc(C)c([N+](=O)[O-])c3)c(=O)[nH]c2c1,-17% (inactive)
20,Nc1ccccc1C(=O)N=Nc1[nH]c(N)c2ccccc12,9.9% (inactive)
21,COc1ccccc1CN1CCNC(=O)C1CC(=O)NCc1csc(C)n1 (configuration not stated),9.7% (inactive)
22,CC(NC(=O)CSCc1ccccc1Br)c1ccccc1 (configuration not stated),4.4% (inactive)

row,SMILES,inhibition
1,COC(=O)c1ccc(CSc2ccc3nnc(-c4cccnc4)n3n2)o1,0.3% (inactive)
2,COc1cc(C2C(C#N)=C(C)NC3=C2C(=O)CC(C)(C)C3)ccc1OCCO (configuration not stated),5.4% (inactive)
3,CCc1nnc(NC(=O)CSc2nnc3c(C)cc4c(C)ccc(C)c4n23)s1,2.3% (inactive)
4,c1ccc(CC2CNc3ccccc3CN2)cc1 (configuration not stated),-7% (inactive)
5,N#Cc1cc(Oc2ccccc2)c(-n2nnc3ccccc32)cc1C#N,3.1% (inactive)
6,COc1ccc(-n2c(C(C)(C)C)csc2=Nc2c(C)n(C)n(-c3ccccc3)c2=O)cc1,5.7% (inactive)
7,CCc1nnc(N/N=C/c2ccccc2F)n1N,5.2% (inactive)
8,Cc1cc(Nc2c(C#N)c(N)nn2C)ccc1F,0.7% (inactive)
9,Cc1ccc2cc(CCNC(=O)Cc3cccs3)c(=O)[nH]c2c1,-0.6% (inactive)
10,CC(CCc1ccccc1)NC(=O)CN1CCN(c2ccccc2)CC1 (configuration not stated),8.2% (inactive)
11,CCOC(=O)c1c(N)c(C#N)cn1-c1ccccc1,10% (inactive)
12,Nc1ccc(N2CCCCC2)c2nonc12,68.3% (active)
13,Nc1ccccc1C(=O)N1CCCC1,8.2% (inactive)
14,Cc1nc2ccc(NC(=S)N3CCOCC3)cc2nc1C,45.1% (inactive)
15,O=C(Cc1ccccc1F)NCC(c1ccco1)N1CCCCC1 (configuration not stated),-5.8% (inactive)
16,Cc1ccsc1/C=N/NC(=O)c1cc(-c2ccncc2)nc2ccccc12,-9.2% (inactive)
17,CC(c1ccco1)N(C(=O)c1ccc(C(F)(F)F)cc1)c1ccccn1 (configuration not stated),8.9% (inactive)
18,CC(C)CCNC(=O)C(c1ccc(O)cc1)N(C(=O)C1COc2ccccc2O1)c1cccc(O)c1 (configuration not stated),60.7% (active)
19,Cc1cc(=O)oc2c(CN(CC(C)C)CC(C)C)c(O)ccc12,-3.3% (inactive)
20,CO[C@H]1C=CO[C@@]2(C)Oc3c(C)c(O)c4c(O)c(c(C=NN5CCN(C6CCCC6)CC5)c(O)c4c3C2=O)NC(=O)C(C)=CC=C[C@H](C)[C@H](O)[C@@H](C)[C@@H](O)[C@@H](C)[C@H](OC(C)=O)[C@@H]1C,73.8% (active)
21,Cc1ccc(-c2cc(C)nc3nc(N)nn23)cc1,4.6% (inactive)
22,C=CCOC(=O)C1=C[C@@H](c2ccccc2)C[C@@H](OCc2ccc(CO)cc2)O1,-6.1% (inactive)

row,SMILES,inhibition
1,CC(C)/C=C1\CCCCC1N(C)C(=O)NC(C)C (configuration not stated),2.9% (inactive)
2,CCCn1c(=O)c2c(nc(Br)n2CCC)n(C)c1=O,-0.3% (inactive)
3,C/C(=N\NC(=O)CN(c1ccccc1Br)S(C)(=O)=O)c1cccs1,-17.2% (inactive)
4,COc1ccc(OC)c(C2CC(=O)N3CN(c4cccc(Cl)c4)CSC3=C2C#N)c1 (configuration not stated),35% (inactive)
5,CCOC(=O)C1CCCN(C2CC(=O)N(c3ccc(C)cc3)C2=O)C1 (configuration not stated),-2.1% (inactive)
6,COC(=O)c1sccc1NC(=O)CSc1nnnn1-c1ccccc1F,10.3% (inactive)
7,CC(C)N1C(=O)S/C(=C/c2ccc3c(c2)n(C)c(=O)n3C)C1=O,7.6% (inactive)
8,OCCNCC(O)Cn1ccc2ccccc21 (configuration not stated),12% (inactive)
9,Cc1cccc(C(=O)NCCc2nnc(SCC(=O)Nc3nc(C)cs3)n2C)c1,4% (inactive)
10,CNC(=O)CSc1nnnn1-c1cc(C)ccc1C,5.1% (inactive)
11,Cc1ccc(C2=NN(CC(=O)NCc3cccs3)C(=O)CC2)cc1,3.3% (inactive)
12,Cc1ccsc1/C=N/N=C1\C(=O)Nc2ccccc21,5.3% (inactive)
13,C=CCN1C(=NC(=O)CCC)SC2CS(=O)(=O)CC21 (configuration not stated),-8.2% (inactive)
14,CC1C(C#N)=C(N)OC2=C1C(=O)CC(c1ccccc1)C2 (configuration not stated),10.5% (inactive)
15,COc1cc(/C=N/NC(=O)c2cc(C)n(-c3ccc(F)cc3)c2C)cc(OC)c1O,51.9% (active)
16,NC1=Nc2cccc3cccc1c23,60% (active)
17,CCCNC(=O)c1ccc2nc(-c3ccccc3)c(-c3ccccc3)nc2c1,11.1% (inactive)
18,Cc1ccc(C)c(NC(=O)CCC(=O)NNC(=O)C(c2ccccc2)c2ccccc2)c1,-16.3% (inactive)
19,Cc1cccc(N2CCN(C(=S)Nc3ccc4nc(N5CCN(C)CC5)cc(C)c4c3)CC2)c1C,16.2% (inactive)
20,O=c1c2ccccc2nc2ccc(N3CCOCC3)nn12,0.2% (inactive)
21,CSc1sc(C)cc1C1C(C#N)=C(N)N(c2cccnc2)C2=C1C(=O)CC(C)(C)C2 (configuration not stated),13.9% (inactive)
22,Cc1c(Cl)cccc1NC(=O)Nc1ccc(C(N)=O)cc1,3.7% (inactive)

row,SMILES,inhibition
1,O=C1CC(c2ccccc2)CC(O)=C1C=NCc1ccccc1Cl (configuration not stated),4.3% (inactive)
2,Nn1cnnc1SCC(=O)Nc1ccc2c(c1)OCCO2,9.6% (inactive)
3,Oc1ccc(NC(=S)Nc2ccccc2)cc1,16.4% (inactive)
4,CC12CN3CC(C)(CN(C1)C3c1c[nH]c3ccccc13)C2=O (configuration not stated),3.5% (inactive)
5,Nc1cc(Cl)nc(N/N=C/c2c(O)ccc3ccccc23)n1,13.3% (inactive)
6,O=C(NCc1ccc(/C=c2\sc3n(c2=O)CCN=3)o1)C(=O)Nc1ccccc1,50.9% (active)
7,COc1ccc(Cl)c(NC(=O)Cn2nnc(-c3ccccc3N)n2)c1,-3.6% (inactive)
8,CCCCCn1c(CN2CC(C)OC(C)C2)nc2c1c(=O)n(C)c(=O)n2C (configuration not stated),8.9% (inactive)
9,COc1ccc(NC(=S)Nc2cccc(C(C)=O)c2)cc1OC,50.5% (active)
10,CC(C)Cn1ccc(=O)n(CC(C)C)c1=O,12% (inactive)
11,COc1cc(C(=O)ON=C2C=C(C)C(=O)C(C)=C2)cc(OC)c1OC,59.8% (active)
12,Cc1cc(Cl)ccc1N=c1ssnc1Cl,13.6% (inactive)
13,O=C(Oc1ccc(Cl)c2cccnc12)N1CCOCC1,8.2% (inactive)
14,COCCn1c(=O)c2c(nc3n2CCN3c2ccc(C)cc2)n(C)c1=O,0.4% (inactive)
15,Oc1ccc2ccccc2c1CN1CCCC1,67.8% (active)
16,COc1ccccc1NC(=O)C/C(N)=N/O,-9.6% (inactive)
17,CC(C)CSc1n[nH]c(=S)s1,-41% (inactive)
18,COc1cc(C2C(C#N)=C(N)OC3=C2C(=O)CCC3)c([N+](=O)[O-])cc1OC (configuration not stated),52% (active)
19,CCCC(=O)Nc1nc2ccc(OC)cc2s1,7.2% (inactive)
20,O=c1[nH]cnc2c([N+](=O)[O-])cccc12,-12.2% (inactive)
21,C=CCn1c(NC(=O)c2ccco2)c(S(=O)(=O)c2ccccc2)c2nc3ccccc3nc21,34.3% (inactive)
22,CCCCCn1c(NC(=O)c2ccco2)c(S(=O)(=O)c2ccc(C)cc2)c2nc3ccccc3nc21,50.2% (active)

row,SMILES,inhibition
1,COc1cc([N+](=O)[O-])cc2sc(NC(=O)C(C)(C)C)nc12,17% (inactive)
2,CC(=O)N1C(=O)/C(=C2\SC(=S)N(NC(=O)c3ccc(O)cc3)C2=O)c2ccccc21,56.1% (active)
3,O=C(c1cccc(F)c1)N1CCN(c2cc(N3CCCCC3)c(F)cc2[N+](=O)[O-])CC1,15.2% (inactive)
4,Cc1ccc(OCC(=O)c2cc(C)n(-c3ccccc3)c2C)c([N+](=O)[O-])n1,21.3% (inactive)
5,O=C(NC1CCCCC1)c1cc(Cl)nc2ccccc12,1.4% (inactive)
6,COc1cc(OC)c([N+](=O)[O-])cc1/C=N/NC(=O)c1ccncc1,58.7% (active)
7,COC(=O)c1c(C)[nH]c(O)c1C=Nc1ccc(C#N)cc1,1.7% (inactive)
8,N#CC1=C(N)Oc2c(sc3ccccc23)C1c1ccco1 (configuration not stated),53.1% (active)
9,CCOc1cc(CNc2ccc(N3CCOCC3)cc2)cc(Br)c1OCC,14.8% (inactive)
10,Cc1ccc(-c2nc(C3CCCN(S(=O)(=O)c4ccc(C)cc4)C3)no2)cc1 (configuration not stated),5.6% (inactive)
11,O=C(Nc1nccs1)c1ccc(CSc2nnnn2-c2ccccc2)cc1,-6.7% (inactive)
12,CCOC(=O)C1CCN(C(=O)c2c(C)oc3c2C(=O)c2ccccc2C3=O)CC1,55.2% (active)
13,CCN1C(=O)/C(=C/C=C2/SCCN2C)SC1=S,27.6% (inactive)
14,Cc1cc(C)c2cccc(N)c2n1,64% (active)
15,COc1ccccc1NC(=O)Nc1cc(NC(=O)Nc2ccccc2OC)c(C)nc1C,-9.6% (inactive)
16,O=C(CCn1c(=O)sc2ccccc21)NCc1cccs1,-0.4% (inactive)
17,Cc1ccc(CNC(=O)c2cc3c(-c4ccc(Cl)cc4)nn(C)c3s2)o1,12.8% (inactive)
18,CCOC(=O)c1cccc(-c2ccc(C=O)o2)c1,7.1% (inactive)
19,CCN1CCCn2c1nc1c2c(=O)n(C)c(=O)n1C,-4.6% (inactive)
